Tgondii IFNg: T. gondii growth inhibition with IFN-gamma, primary screen, cell-based; activity change, negative = inhibition, % (concentration not given with the values); AID 1259416, 2018; Toxoplasma gondii growth in IFN-gamma-treated host cells; stronger effect = lower value; 69,000 tested, 3.8% active; in the data active = activity change below about -70%, passing the limit was not always enough;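 also: host cells are HeLa cells infected with Toxoplasma gondii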
The depositor's hits bear a star; i = inactive; ! = not confirmed by another sample. This is one part of a sample in which hits are shown more often than they occur.

SMILES	Tgondii IFNg
CC(C)CN1C(=O)CCc2cc(NS(=O)(=O)c3cccc(Cl)c3)ccc21	-80*
C[C@H]1[C@H](C)CC[C@]2(C(=O)O)CC[C@]3(C)C(=CCC4[C@@]5(C)C[C@@H](O)[C@H](O)[C@@](C)(CO)C5CC[C@]43C)[C@H]12 (some centres not stated)	23
COc1ccc(OC)c(C(=O)N2CCC3(CC2)CC3C(=O)NCCCc2ccccc2)c1 (configuration not stated)	-4
COCCN1C(=O)CCc2cc(NS(=O)(=O)c3ccc(OC)c(OC)c3)ccc21	111
CN1CCN(C(=O)C[C@@H]2CC[C@@H]3[C@H](COC[C@H](O)CN3Cc3cccc(-c4ccncc4)c3)O2)CC1	7
Cn1cnnc1Sc1nc2c(c(=O)n(C)c(=O)n2C)n1C	-1
Cc1ccc(S(=O)(=O)Nc2ccc(S(=O)(=O)Nc3nc(C)cc(C)n3)cc2)cc1	48
Cn1c2ccccc2c2n[nH]c(=O)nc21	-105*
CCN1c2cc(C)ccc2-n2cccc2C12CCN(C(=O)Nc1cc(Cl)c(OC)cc1OC)CC2	-47
COCC(=O)Nc1ccc2c(c1)OC[C@@H](C)N(C)C[C@H](C)[C@H](OC)CN(C)C2=O	-3
COc1ccc(NC(=O)CN2CCC3(CC2)N=C(c2ccc(F)cc2)C(=O)N3)cc1OC	-14
C/C(=C\c1ccco1)CN1CCN(c2nc3cc(C)ccc3o2)CC1	21
Cc1cccc(NC(=O)C(=O)NCCc2sc(-c3ccccc3)nc2C)c1	-36
COc1ccc(-c2cc(C(F)(F)F)n3nc(-c4cccs4)cc3n2)cc1	-51
CCN(Cc1ccncc1)C(=O)CCNC(=O)c1ccc(F)cc1	75
Oc1ccc([C@H]2COc3cc(O)ccc3C2)cc1	-73*!
Cc1ccc(C2c3[nH]c4ccccc4c3CCN2C(=O)c2ccccc2Br)cc1 (configuration not stated)	43
CC(C)CCN1Cc2c(C(=O)Nc3cccc(F)c3)ncn2-c2ccccc2S1(=O)=O	-83*
COc1ccccc1/C=C/CN1CCN(C)C(C(=O)O)C1 (configuration not stated)	5
Cc1cnccc1CN(C)C(=O)C(C)(C)NC(=O)c1cccs1	-8
O=C(c1cnccn1)N1CCC(c2nc3ccc(-c4cccc(F)c4)cn3n2)CC1	-72*
COc1ccc(-c2sncc2-c2ccccc2)cc1	-109*
Cn1cc(CN2CCC3(CCC(OCCO)c4ccccc43)CC2)cn1 (configuration not stated)	4
Cc1ccc(-c2nc(Cn3nnc(C(=O)NCc4ccc(C(C)C)cc4)c3C)c(C)o2)cc1	-9
CN1CCN(S(=O)(=O)c2ccc(C(=O)NC3CCCCC3)cc2)CC1	-6
SMILES	Tgondii IFNg
CC1CCCCN1CCCNC(=O)c1nc(-c2ccc(Cl)cc2)n2c1CCCCC2 (configuration not stated)	-37
Cc1ccc(-c2nc(Cn3nnc(C(=O)NCCc4ccccc4)c3C)c(C)o2)cc1	-49
CC(=O)c1c[nH]c2ccc(C)cc2c1=O	13
COc1cccc(C(=O)N2CCC3(CC2)Nc2ccc(Cl)cc2-n2cccc23)c1	37
Nc1cc(N)nc(SCc2ccccc2)n1	172
COCc1nnn2c1CN(C(=O)c1ccsc1)CCC2	-33
C1=CCC(c2cn(Cc3nc(-c4ccccc4)n[nH]3)nn2)CC1 (configuration not stated)	-11
C[C@@H]1CN([C@H](C)CO)C(=O)c2cc(NS(=O)(=O)c3ccc(Cl)cc3)ccc2O[C@@H](C)CCCCO[C@@H]1CN(C)Cc1ccncc1	-112*
CCc1cccc(NC(=O)CCC(=O)NCc2cnc(C)cn2)c1	-33
O=C(O)CC1CC(c2ccccc2)=NO1 (configuration not stated)	7
Cc1ccc(/C(=C\CN2CCCC2)c2ccccn2)cc1	0
CO[C@H]1CCN(C(=O)c2ccccn2)[C@H]2CN(Cc3ccncc3)C[C@@H]12	11
C[C@H](Cn1nnc2ccccc21)NC(=O)c1cc(C(C)(C)C)nn1C	2
COc1ccc2c(c1)CC/C2=N/OC(=O)c1cc(SC)ccc1Cl	-91*
CCOc1ccc(S(=O)(=O)n2cc(F)c(=O)[nH]c2=O)cc1	-85*
COc1cccc(-n2c(=O)c(C(=O)Nc3cc(F)ccc3F)c(O)c3cccnc32)c1	189
Cc1cccc(-c2nnc(-c3nc(NCCc4cnc[nH]4)c4ccccc4n3)o2)c1	121
Cc1cc(CC(C)NC(=O)c2c[nH]c3ccccc23)n[nH]1 (configuration not stated)	-16
Cn1ccc(C(=O)N2CCC3(CC2)CC(Nc2ncccn2)CO3)n1 (configuration not stated)	-4
CC(=O)N1C(=O)C2(N=C(N)NC(Nc3cccc(C(F)(F)F)c3)=N2)c2ccccc21 (configuration not stated)	12
Cc1ccsc1C(=O)N1CCc2nc(N3CCOCC3)nc(NC(C)C)c2C1	-20
CCn1c(-c2cc(NC(=O)c3cccnc3)n[nH]2)cc2cc(OC)ccc21	69
CCc1cnc(C)nc1N1CCN(CC(=O)Nc2ccccc2)CC1	5
CCOc1ccccc1-c1nc(CN(c2ccc(OC)cc2)S(=O)(=O)c2ccc(C)cc2)c(C)o1	-19
O=C(NCCc1csc(-c2ccc(F)cc2)n1)c1cccc(C(F)(F)F)c1	-34
SMILES	Tgondii IFNg
O=C(c1cccc(F)c1)N1CCc2c([nH]c3ccccc23)C1c1ccc(Cl)cc1 (configuration not stated)	-53
COc1ccc(C(=O)NCCc2csc(-c3cccc(F)c3)n2)c(OC)c1	-81*
COC(=O)C1CCCCN1Cc1ccc2c(c1)CN(C(=O)CSc1nnc(C)s1)CCO2 (configuration not stated)	-9
COc1cccc(-c2ccc(C3[C@@H]4CN(C(=O)Nc5ccccc5F)C[C@H]3N4)cc2)c1 (some centres not stated)	-74*!
COc1ccc(NC(=O)Nc2ccc(-c3nc(-c4ccccc4)co3)cc2)cc1Cl	34
COc1ccc(NCc2cc3c(-c4cccc(F)c4)nn(-c4ccccc4)c3[nH]c2=O)cc1	-66
Cc1ccc(NC(=O)CN2C(=O)CCc3cc(S(=O)(=O)N4CCCCC4)ccc32)cc1C	3
CCc1cnc(N2[C@H](C#N)[C@H](c3ccc(C#Cc4ccccc4F)cc3)[C@@H]2CO)s1	-57
Cc1cc(C)cc(NC(=O)CSc2nnnn2-c2ccc3c(c2)OCO3)c1	-13
FC(F)(F)c1cc(NC(=S)Sc2ccc(Cl)cc2)cc(C(F)(F)F)c1	-22
CCc1ccc(NC(=O)CN2C(=O)CCc3cc(S(=O)(=O)N4CCCCC4)ccc32)cc1	-97*
CN(C)c1cc(Nc2ccccc2)c2c(=O)n(C)c(=O)n(C)c2n1	-84*
CC(C)NC(=O)N1Cc2cc(C(=O)NC3CCC3)nc(-c3cccc(-c4cncnc4)c3)c2[C@@H]1CCO	5
CN(C)CC(=O)N1CCC2(CCOCC2COCC2CC2)CC1 (configuration not stated)	0
CC(=O)Nc1sc2c(c1C#N)CCc1ccccc1-2	-90*
Cc1oc(-c2cccc(Cl)c2)nc1Cn1nnc(-c2nc(-c3ccccn3)no2)c1C	61
CCc1ccccc1-c1cccc(N2CCNCC2)n1	-6
Clc1ccc(CSc2nc(NC3CCCCC3)c3ccccc3n2)cc1	-22
CC(C)C(=O)c1nc2c(s1)CCCN2c1ccccc1	-23
OCC(O)CN1CCN(c2ccccc2)CC1 (configuration not stated)	-5
CC(=O)N1C(C(=O)O)Cc2c([nH]c3ccccc23)C1C (configuration not stated)	124
CCc1cn[nH]c1C1CCCN(C(=O)c2n[nH]c3ccc(C)cc23)C1 (configuration not stated)	32
CC(=O)N1CCC2(CCOCC2NC(=O)c2ccccc2)CC1 (configuration not stated)	-93*
Cc1oc(-c2ccc(C(=O)NCCCN3CCCC3)cc2)nc1CN1CCN(c2ccccc2)CC1	-60
FC(F)(F)c1cccc(N2CC(c3ccncc3)C2)n1	-18
Cc1cccc(C)c1Oc1ncccc1CNC(=O)c1ccnn1C(F)F	17
Cc1cc(C)c2[nH]c(=O)c(C(c3nnnn3C(C)(C)C)N3CCc4ccccc43)cc2c1 (configuration not stated)	11
